Laboratory results: PubChem BioAssay (NCATS)
Results filed as inconclusive are left out. A number with no mark means an inactive call. Activity calls are given as the source filed them. Calls come from the whole dose curve; as a rule, active = well fitted cell-killing curve with a large enough effect; inconclusive = small, poorly fitted or top-dose-only effect, or effect the other way; inactive = no such curve, though single readings can be large or run the other way.

assay: Viability qHTS for spleen associated tyrosine kinase inhibitor (SYKi) drug resistant MV4-11 cells (AID 1963824); settings: SYKi-resistant MV4-11 viability, CellTiter-Glo, 72 h; series mostly up to 45 µM; viability, % of control: at the top concentration; note: nearly all actives have a fitted effect of over 35% in size
How it was run: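 SYK-inhibitor-resistant MV4-11 AML cells were seeded at 500 per well onto compound and cultured 72 hours (37 °C, 5% CO2). CellTiter-Glo was then added, and after 10 min at room temperature, luminescence gave viability.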
Potency is the fitted concentration of half-maximal effect.

| SMILES | Potency | viability, % of control |
| --- | --- | --- |
| C=CC(=O)N[C@H]1CCOC[C@H]1Nc1ncc2cc(-c3c(Cl)c(OC)cc(OC)c3Cl)ccc2n1 | 20.9 µM (active) |  |
| CC(=O)OC12CC(C)C(O)C1/C=C(/COC1OC(CO)C(O)C(O)C1O)CCC1C(/C=C(\C)C2=O)C1(C)C (centres undefined) |  | 94.3% [at 17.3 µM] |
| CC(C)n1cnc2c(NCc3cccc(C(F)(F)F)c3)ncnc21 | 20.6 µM (active) |  |
| CC(C)n1ncnc1-c1cn2c(n1)-c1ccc(O[C@@H](C)C(N)=O)cc1OCC2 | 4.68 µM (active) |  |
